We go through 73 compounds from PubChem BioAssay AID1259421 (Broad Institute, 2018).

Where “and” joins values, the source holds several entries; their conditions need not be identical. Equal entries are not always repeated. The whole screen tested about 6,400 compounds, of which about 610 (9.5%) were called active. No stated cut-off is given here; in the data, active means activity change below about -70%; inconclusive means no clear call, values can overlap the other calls; inactive means above that. What follows is part of a selection rich in actives, with near analogues and random picks from the rest. Where a structure was tested more than once in an assay, its records may differ in their call.

The assay can be described thus: T. gondii ME49Luc in HeLa cells, luciferase assay, 72 h, no IFN-y (AID 1259421). As to conditions: stronger effect = lower value, concentration not given here.
Turning to `C=C1C(=O)O[C@@H]2[C@H]3O[C@]3(C)CC/C=C(\C)CC[C@@H]12`, the activity change, negative = inhibition was 6.15% (inactive). The value for `CN1C[C@H](C(=O)N[C@]2(C)O[C@@]3(O)[C@@H]4CCCN4C(=O)[C@H](Cc4ccccc4)N3C2=O)C[C@@H]2c3cccc4[nH]cc(c34)C[C@H]21` was 5.44% (inactive) and 2.08% (inactive). In the case of `CC(C)n1c(/C=C/[C@@H](O)C[C@@H](O)CC(=O)O)c(-c2ccc(F)cc2)c2ccccc21` it was -79.8% (active) and 10.3% (inactive); in that of `C#CCN(C)CCCOc1ccc(Cl)cc1Cl`, 20.2% (inactive) and 29.2% (inactive). In the case of `CN([NH2+][O-])C(=O)N[C@@H]1[C@@H](O)[C@H](O)[C@@H](CO)O[C@@H]1O` it was -1.36% (inactive).

In the case of `CC(C)(Oc1ccc(Cl)cc1)C(=O)N1CSCC1C(=O)O` (stereo not drawn), the activity change, negative = inhibition is 19% (inactive). For `CC(C)CC1C(=O)N2CCCC2C2(O)OC(NC(=O)C3C=C4c5cccc6[nH]c(Br)c(c56)CC4N(C)C3)(C(C)C)C(=O)N12` (stereo not drawn), the activity change, negative = inhibition is 18.4% (inactive). On to `Cn1cnc(-c2cc3nccc(Oc4ccc(NC(=S)NC(=O)Cc5ccccc5)cc4F)c3s2)c1`, for which the activity change, negative = inhibition is 28.8% (inactive).

`CC1(C)C2CC[C@]3(C)[C@H](C(=O)C=C4[C@@H]5C[C@@](C)(C(=O)O)CC[C@]5(C)CC[C@]43C)[C@@]2(C)CC[C@@H]1OC(=O)CCC(=O)O` (stereo partly drawn): the activity change, negative = inhibition was 6.15% (inactive) and 3.75% (inactive). With `CC(C)C[C@H](NC(=O)CNC(=O)c1cc(Cl)ccc1Cl)B(O)O`, the activity change, negative = inhibition was -77.9% (active). For the compound `CCNC(=O)Nc1ccc(-c2nc3c(c(N4CCOC[C@@H]4C)n2)CCN(C2COC2)C3)cc1`, the activity change, negative = inhibition was -37.1% (inactive). On to `Cc1ccccc1-c1cc(N2CCN(C)CC2)ncc1N(C)C(=O)C(C)(C)c1cc(C(F)(F)F)cc(C(F)(F)F)c1`, for which the activity change, negative = inhibition is -80.1% (active). On to `C[C@H](O[C@H]1OCCN(Cc2n[nH]c(=O)[nH]2)[C@H]1c1ccc(F)cc1)c1cc(C(F)(F)F)cc(C(F)(F)F)c1`, for which the activity change, negative = inhibition was 3.24% (inactive).

In the case of `C[C@]12CCC3c4ccc(O)cc4CCC3C1C[C@@H](O)[C@@H]2O` (stereo partly drawn), the activity change, negative = inhibition was -4.22% (inactive). In the case of `Cc1c(NC(=O)c2cc3c(s2)CCCC3)cccc1-c1cn(C)c(=O)c(Nc2ccc(C3C(=O)N(C)CCN3C)cc2)n1` (stereo not drawn) it was 97.9% (inactive). Take `COc1ccc2[nH]c(S(=O)Cc3ncc(C)c(OC)c3C)nc2n1` (stereo not drawn): the activity change, negative = inhibition is 29.4% (inactive) and 28.4% (inactive). In the case of `Cc1cc(Cl)ccc1OCCCC(=O)NO` it was -90% (active).

`C[C@@H](NC(=O)c1ncnc(N)c1Cl)c1ncc(C(=O)Nc2cc(C(F)(F)F)c(Cl)cn2)s1`: the activity change, negative = inhibition was 10.6% (inactive). `O=[N+]([O-])c1cn2c(n1)OC[C@@H](OCc1ccc(OC(F)(F)F)cc1)C2`: the activity change, negative = inhibition is -78.6% (active).

With `CC(=O)c1c(O)c(C)c(O)c2c1OC1=CC(=O)C(C(C)=O)C(=O)C12C` (stereo not drawn), the activity change, negative = inhibition is -3.87% (inactive).

Consider `CC(=O)O[C@]1(C(C)=O)CC[C@H]2[C@@H]3C=CC4=CC(=O)CC[C@]4(C)[C@H]3CC[C@@]21C`, for which the activity change, negative = inhibition is 8.87% (inactive). With `Cn1cc(CNCC2CCN(c3ncc(C(=O)NO)cn3)CC2)c2ccccc21`, the activity change, negative = inhibition was -88.1% (active). The value for `Cc1cc(C(C)(C)CC(C)(C)C)ccc1OCCOCC[N+](C)(C)Cc1ccccc1` was -1.86% (inactive); that for `CNC(=O)c1ccc(-c2cnc3ncc(Cc4ccc5ncccc5c4)n3n2)cc1F` was -3.07% (inactive); that for `COc1cccc(NC(=O)/C=C/c2ccc(Cl)cc2)c1` was 290% (inactive) and 329% (inactive).

`Cc1nc2ccc(CN(C)c3ccc(C(=O)N[C@@H](CCC(=O)O)C(=O)O)s3)cc2c(=O)[nH]1`: the activity change, negative = inhibition is -4.51% (inactive). In the case of `CC(C)C[C@H](NC(=O)[C@H](CCc1ccccc1)NC(=O)CN1CCOCC1)C(=O)N[C@@H](Cc1ccccc1)C(=O)N[C@@H](CC(C)C)C(=O)[C@@]1(C)CO1` it was -76.7% (active); in that of `C#C[C@]1(O)CC[C@H]2[C@@H]3CCc4cc(OC)ccc4[C@H]3CC[C@@]21C`, 9.24% (inactive); in that of `CCn1c2ccccc2c2cc(Nc3ccnc(NCCCN4CCOCC4)n3)ccc21`, -53.7% (inactive). In the case of `N#Cc1ccccc1OCC(O)CNCCNC(=O)Nc1ccccc1` (stereo not drawn) it was 10.2% (inactive) and -13.2% (inactive). Consider `O=c1cc(-c2ccccc2)oc2cc(O)ccc12`, for which the activity change, negative = inhibition was 60.2% (inactive). Turning to `CN(C)CCOc1ccc(/C(=C(/CCCl)c2ccccc2)c2ccccc2)cc1`, the activity change, negative = inhibition is -77.6% (active) and -84.8% (active). Take `Nc1ccncc1N`: the activity change, negative = inhibition is -3.18% (inactive). In the case of `O=C(CS(=O)Cc1ccco1)NC/C=C\COc1cc(CN2CCCCC2)ccn1` (stereo not drawn) it was 8.76% (inactive).

As for `Cc1ccc(-c2cc(C(F)(F)F)nn2-c2ccc(S(N)(=O)=O)cc2)cc1`, the activity change, negative = inhibition is 17% (inactive) and 0.0196% (inactive).

With `CC1CCC(NC(=O)N(CCCl)[NH2+][O-])CC1` (stereo not drawn), the activity change, negative = inhibition is 75.3% (inactive). In the case of `N#C/C(=C(\N)Sc1ccc(N)cc1)c1ccccc1C(F)(F)F` it was 9.63% (inactive). Regarding `C/C(=C(/CCOC(=O)C(C)C)SS/C(CCOC(=O)C(C)C)=C(\C)N(C=O)Cc1cnc(C)nc1N)N(C=O)Cc1cnc(C)nc1N`, the activity change, negative = inhibition was -5.95% (inactive). The value for `O=c1c(-c2ccc(O)cc2)coc2c(C3O[C@H](CO)[C@@H](O)[C@H](O)[C@H]3O)c(O)ccc12` (stereo partly drawn) was -5.75% (inactive). With `CC[C@H](C)[C@@H]([C@@H](CC(=O)N1CCC[C@H]1[C@H](OC)[C@@H](C)C(=O)N[C@@H](Cc1ccccc1)c1nccs1)OC)N(C)C(=O)[C@@H](NC(=O)[C@H](C(C)C)N(C)C)C(C)C`, the activity change, negative = inhibition was -85.6% (active). For the compound `CC(=O)OC[C@H]1O[C@@H](n2ccc(=O)[nH]c2=O)[C@H](OC(C)=O)[C@@H]1OC(C)=O`, the activity change, negative = inhibition is 8.3% (inactive). For `CC(CCC(=O)NCC(=O)O)C1CCC2C3CCC4CC(O)CCC4(C)C3CC(O)C12C` (stereo not drawn), the activity change, negative = inhibition was -5.76% (inactive). `COc1ccc2c(=O)c(CC(=O)O)coc2c1`: the activity change, negative = inhibition is 4.96% (inactive).

In the case of `CC[C@]1(O)CC2CN(CCc3c([nH]c4ccccc34)[C@@](C(=O)OC)(c3cc4c(cc3OC)N(C)[C@H]3[C@@](O)(C(=O)OC)[C@H](OC(C)=O)[C@]5(CC)C=CCN6CC[C@]43[C@@H]65)C2)C1` (stereo partly drawn), the activity change, negative = inhibition is -90.8% (active). For the compound `COc1ccc(Cc2nccc3cc(OC)c(OC)cc23)cc1OC`, the activity change, negative = inhibition is -2.52% (inactive) and -6.18% (inactive). In the case of `CC(=O)NCCc1c(Cc2ccccc2)[nH]c2ccccc12` it was -2.39% (inactive); in that of `CC#C[C@]1(O)CC[C@H]2[C@@H]3CCC4=CC(=O)CCC4=C3[C@@H](c3ccc(N(C)C)cc3)C[C@@]21C`, -77.6% (active) and 19.9% (inactive); in that of `O/N=C/c1cc[n+](COC[n+]2ccc(/C=N/O)cc2)cc1`, 8.88% (inactive). The value for `CCC(=O)NS(=O)(=O)c1ccc(-c2c(-c3ccccc3)noc2C)cc1` was 23.5% (inactive); that for `NC(=O)c1[nH]cnc1O` was 5.36% (inactive); that for `NS(=O)(=O)c1cc2c(cc1Cl)NC(C(Cl)Cl)NS2(=O)=O` (stereo not drawn) was 13.1% (inactive) and 33% (inactive).

As for `Cc1ccc(C(=O)Nc2cccc(C(F)(F)F)c2)cc1Nc1nc(-c2cccnc2)nc2c1cnn2C`, the activity change, negative = inhibition was -48.8% (inactive). The value for `COc1ccc(-c2noc(CC(=O)O)c2-c2ccc(OC)cc2)cc1` was 7.28% (inactive); that for `O=C(O)CO.[NH2-].[NH2-].[Pt+2]` was -0.913% (inactive). Regarding `COc1ccc(NC(=O)c2ccc(-c3ccc(-c4noc(C)n4)cc3C)cc2)cc1OCCN(C)C`, the activity change, negative = inhibition was -53.8% (inactive) and -87.8% (active). The value for `CCOc1ccc(Cc2nccc3cc(OCC)c(OCC)cc23)cc1OCC` was -67.8% (inactive) and -79.8% (active); that for `COC[C@@H](c1ccc(C(F)(F)F)cc1)N1CCN(C2(C)CCN(C(=O)c3c(C)ncnc3C)CC2)C[C@@H]1C` was 5.59% (inactive). On to `CC1CNc2c(cccc2S(=O)(=O)N[C@@H](CCCN=C(N)N)C(=O)N2CC[C@@H](C)C[C@@H]2C(=O)O)C1` (stereo partly drawn), for which the activity change, negative = inhibition is 9.02% (inactive). In the case of `CCn1ccnc1CC1COc2ccccc2O1` (stereo not drawn) it was 16.5% (inactive) and 6.37% (inactive).

As to `CN1Cc2c(C(=O)OC(C)(C)C)ncn2-c2ccsc2C1=O`, the activity change, negative = inhibition was 4.12% (inactive) and 13% (inactive).

With `Cc1nccn1CC1CCC2C(C1=O)c1ccccc1N2C` (stereo not drawn), the activity change, negative = inhibition was 8.1% (inactive).

`CC(C)=CCc1c(O)cc2oc(C)cc(=O)c2c1O`: the activity change, negative = inhibition was 1.96% (inactive). In the case of `O=C(O)[C@H](O)[C@@H](O)[C@H](O[C@@H]1O[C@H](CO)[C@H](O)[C@H](O)[C@H]1O)[C@H](O)CO` it was 11.1% (inactive). The value for `CCC(CC)CC1(C(=O)Nc2ccccc2SC(=O)C(C)C)CCCCC1` was -68.8% (inactive); that for `FC(F)OC(Cl)C(F)(F)F` (stereo not drawn) was 4.04% (inactive). For the compound `CCn1cnc(C(=O)NC)c1C(=O)NC`, the activity change, negative = inhibition was 4% (inactive). In the case of `CCCC(=O)N1CCCN(c2nc(N)c3cc(OC)c(OC)cc3n2)CC1` it was 13% (inactive); in that of `C[C@@]12CCC3[C@@](CC[C@@H]4[C@](C)(C(=O)O)CCC[C@@]34C)(CC1=O)C2` (stereo partly drawn), 7.66% (inactive). The value for `O=c1ccc2ccc(OCCCCN3CCN(c4cccc5sccc45)CC3)cc2[nH]1` was 10.5% (inactive); that for `COC(=O)[C@H](NC(=O)c1cc(-c2ccccc2)nc2ccccc12)c1ccccc1` was 9.5% (inactive) and 19.2% (inactive). Regarding `C[C@]12OC(C[C@]1(O)CO)n1c3ccccc3c3c4c(c5c6ccccc6n2c5c31)CNC4=O`, the activity change, negative = inhibition is -87.7% (active). The value for `NC(Cc1ccccn1)c1ccccc1` (stereo not drawn) was 13% (inactive); that for `CCC1(c2ncc[nH]2)Cc2ccccc2O1` (stereo not drawn) was 15% (inactive) and -0.683% (inactive).
